{
  "source": "ChEMBL document CHEMBL3988442",
  "about": "“University of Dundee, Small-Polar-MMV Screening Library” (2021)",
  "note": "Hit rate of the full screen: of about 48,000 compounds, about 13,000 (27%) showed an effect of 50% or more. Some of the results follow.",
  "data": [
    {"system": "Wolbachia pipientis", "test": "Anti-Wolbachia Cell-Based Screen", "type": "functional", "parameters": "scale not given: in the data most compounds retested in dose-response had high values", "settings": "5 µM", "units": {"Percent Effect": "%"}, "values": [
      {"compound": "CCN1CCN(S(=O)(=O)c2cc(Cl)c(Cl)cc2C)CC1", "Percent Effect": 4.693},
      {"compound": "CNC(=O)c1cc(OC)c(OC)cc1N(C)S(C)(=O)=O", "Percent Effect": -22.7},
      {"compound": "COc1ccc(F)c(F)c1C(=O)N1C[C@@H](CN(C)CCO)[C@@H](CO)C1", "Percent Effect": -3.681},
      {"compound": "CNS(=O)(=O)CC(=O)N(Cc1ccsc1)c1ccccc1", "Percent Effect": 7.339},
      {"compound": "O=C(NCc1cccc2cccnc12)N1CCC(n2cncn2)CC1", "Percent Effect": -5.707},
      {"compound": "CC(=O)N1CCO[C@@H]2CN(Cc3ccccc3Cl)C[C@@H]2C1.O=C(O)C(F)(F)F", "Percent Effect": 111.8},
      {"compound": "COc1ccc(C(CN2CCN(C)CC2)Nc2ncccn2)cc1", "note": "(centres undefined)", "Percent Effect": -1.255},
      {"compound": "CN(C)C(=O)c1cccc(CCNS(=O)(=O)c2ccccc2)c1", "Percent Effect": 19.97},
      {"compound": "CC(C)c1ccc(O)c(C(=O)NC2CCN(c3ncccn3)CC2)c1", "Percent Effect": 6.653},
      {"compound": "CC(O)CN(Cc1cccc(C(=O)N(C)C)c1)c1ccccc1", "note": "(centres undefined)", "Percent Effect": 9.156},
      {"compound": "CNC(=O)C1(Cc2cc(C(C)C)no2)CCN(Cc2cccnc2)C1", "note": "(centres undefined)", "Percent Effect": 113.2},
      {"compound": "COc1ccc(CC(=O)N2CCCC2Cn2cc(C)cn2)cc1OC", "note": "(centres undefined)", "Percent Effect": 112.4},
      {"compound": "O=C(c1cccnc1-n1cncn1)N1CCN(CC2CC2)CC1", "Percent Effect": -14.6},
      {"compound": "CC(C)CC(=O)Nc1cc(C(=O)N(C)C(C)C)ccc1Cl", "Percent Effect": -13.72},
      {"compound": "COc1ccccc1CN1CC[C@]2(C[C@H](OC)CO2)C1.O=C(O)C(F)(F)F", "Percent Effect": 9.484},
      {"compound": "COc1ccc(N(C(=O)c2ccc(C)nc2)C(C)C)cc1F", "Percent Effect": -11.04},
      {"compound": "CCc1nc(C2CCCN2C(=O)c2ccc3c(c2)nnn3CC)no1", "note": "(centres undefined)", "Percent Effect": -4.092},
      {"compound": "CC(C)OC(=O)N1C[C@H]2CC[C@@H]1CN(C(=O)c1ccccc1)C2", "Percent Effect": -6.398},
      {"compound": "Cc1ncc2c(n1)CN(Cc1nc3c(F)cccc3[nH]1)CC2", "Percent Effect": -1.881},
      {"compound": "COc1ccccc1CNCc1nn(-c2ccccc2)c2c1CCC2", "Percent Effect": -29.63},
      {"compound": "Cc1nc2ccc(C(=O)N3CCC(COc4ccccn4)CC3)cc2[nH]1", "Percent Effect": 160.4},
      {"compound": "CCN(CC)C(=O)C(c1ccccc1)N1CCn2c(C)nnc2C1", "note": "(centres undefined)", "Percent Effect": -5.766},
      {"compound": "Cc1nc(C)n(Cc2cccc(NC3CCN(C)C3=O)c2)n1", "note": "(centres undefined)", "Percent Effect": -8.315},
      {"compound": "CC(C)CC(=O)N1CCCn2cnc(CNS(C)(=O)=O)c2C1", "Percent Effect": 117},
      {"compound": "Cc1cc(C(=O)NS(=O)(=O)Cc2ccon2)c(C)n1C(C)C", "Percent Effect": 19.94},
      {"compound": "Cc1ncsc1CN1CCN(C)C2(CCC(=O)N(CCO)CC2)C1", "note": "(centres undefined)", "Percent Effect": -3.684},
      {"compound": "O=C(Cn1cc(I)cn1)N1CCCC1", "Percent Effect": 17.91},
      {"compound": "Cc1noc(C)c1CN1CCN(C(=O)CCn2cncn2)CC1", "Percent Effect": -2.995},
      {"compound": "OCC1(O)CCN(Cc2ccc(C3CCCCO3)o2)CC1", "note": "(centres undefined)", "Percent Effect": 2.159},
      {"compound": "Cc1nc(C)n(CC2CCCN(Cc3ccc4c(c3)OCCO4)C2)n1", "note": "(centres undefined)", "Percent Effect": 92.75},
      {"compound": "O=C(NCCn1nc2ccccn2c1=O)c1cc(-c2ccccc2)[nH]n1", "Percent Effect": 1.619},
      {"compound": "CC1(C)CN(C(=O)c2cc(F)cc3[nH]cnc23)CCS1", "Percent Effect": 94.05},
      {"compound": "COc1cccn(C(C)C(=O)NC2CCCC2)c1=O", "note": "(centres undefined)", "Percent Effect": 10.4},
      {"compound": "Cc1ccc(C)c2c(O)cc(CNCC(N)=O)nc12", "Percent Effect": -7.963},
      {"compound": "OCCc1cn(CC2CCCN(Cc3nccs3)C2)nn1", "note": "(centres undefined)", "Percent Effect": -2.093},
      {"compound": "CCC(c1nc(CC(C)C)nn1-c1ccccn1)n1cccn1", "note": "(centres undefined)", "Percent Effect": -7.483},
      {"compound": "O=C(c1ccoc1)N1CCc2c(COCC3CC3)cncc2C1", "Percent Effect": -80.75},
      {"compound": "Cc1ccc(N(C)C2CCN(C(=O)CCc3ccco3)CC2)nn1", "Percent Effect": -5.46},
      {"compound": "Cc1nc(C)n(CC2CCCN(CC3CCCCC3)C2)n1", "note": "(centres undefined)", "Percent Effect": 104.8},
      {"compound": "Cc1csc(CNc2nc3c(s2)c(C)nn3C)n1", "Percent Effect": -2.391},
      {"compound": "CCCNC(=O)C(C)NC(=O)Nc1ccccc1SC(F)F", "note": "(centres undefined)", "Percent Effect": -20.86},
      {"compound": "CNC(=O)C1(C)CCCN1Cc1cnn(C)c1C", "note": "(centres undefined)", "Percent Effect": 106.7},
      {"compound": "CC(C)CN1CC[C@@H]2[C@H](CC1)N(C(=O)c1ccccc1)CCS2(=O)=O.O=C(O)C(F)(F)F", "Percent Effect": -7.451},
      {"compound": "c1ccc(-n2ccc(CN3CCCC3Cn3cncn3)n2)cc1", "note": "(centres undefined)", "Percent Effect": 128.5},
      {"compound": "Cc1occc1C(=O)NCC(=O)NCCOc1ccc2c(c1)CCC2", "Percent Effect": 29.83},
      {"compound": "CCN1Cc2c(C(=O)NCC3CC3)ncn2-c2ccccc2S1(=O)=O", "Percent Effect": 19.38},
      {"compound": "Cc1nccc(C2CN(S(=O)(=O)N(C)C)C2)n1", "Percent Effect": 92.05},
      {"compound": "O=C(NCCc1ccccc1)NCC(O)c1cccc(F)c1", "note": "(centres undefined)", "Percent Effect": 91.4},
      {"compound": "CC(Nc1cccc(CN2CCOC2=O)c1)C(=O)N1CCNC1=O", "note": "(centres undefined)", "Percent Effect": -9.338},
      {"compound": "O=C(CCCn1cncn1)N1CCC2(CCCNC2=O)C1", "note": "(centres undefined)", "Percent Effect": -3.772},
      {"compound": "Cc1nc(C)c(S(=O)(=O)NC(=O)c2sccc2C)s1", "Percent Effect": 101.5},
      {"compound": "O=C(NC1=NCCS1)C1CSCN1C(=O)C1CCCC1", "note": "(centres undefined)", "Percent Effect": -6.178},
      {"compound": "COCC1Cn2nnc(-c3cnn(C)c3)c2CN1Cc1ccc(C)o1", "note": "(centres undefined)", "Percent Effect": 87.7},
      {"compound": "CN1C[C@H](O)[C@]2(CCN(C(=O)COc3ccccc3)C2)S1(=O)=O", "Percent Effect": 115.7},
      {"compound": "CC(=O)N1CCCN(C(=O)c2oc(Br)cc2C)CC1", "Percent Effect": -21.77},
      {"compound": "Nc1cc2c(nn1)CCN(C(=O)c1cccc3c1OCO3)C2", "Percent Effect": 99.08},
      {"compound": "Cc1cnn(CC2CCCCN2C(=O)c2cc(C(N)=O)cs2)c1", "note": "(centres undefined)", "Percent Effect": 3.915},
      {"compound": "c1cncc(NCCCNC2CCSC2)c1", "note": "(centres undefined)", "Percent Effect": 8.573},
      {"compound": "CN(C)c1ccc(CN2CCN(c3ccc(C#N)cc3)C(=O)C2)cn1", "Percent Effect": 27.75},
      {"compound": "NC(=O)C(NC(=O)COC1CCCCC1)c1ccccc1", "note": "(centres undefined)", "Percent Effect": -9.016},
      {"compound": "CC1=CCN(C(=O)Nc2ccccc2N2CCOC2=O)CC1", "Percent Effect": 8.909},
      {"compound": "Cc1cnn(CC(C)NCc2csc(-c3ccco3)n2)c1", "note": "(centres undefined)", "Percent Effect": 6.093},
      {"compound": "O=C(C1CCC1)N1CCN(Cc2ccccc2F)[C@H]2CS(=O)(=O)C[C@H]21", "Percent Effect": 4.948},
      {"compound": "O=C(O)C(F)(F)F.O=C1CC[C@H]2[C@H](CCN2c2ncc(F)cn2)N1c1ccccc1", "Percent Effect": 111.8},
      {"compound": "COCC1CCN(S(=O)(=O)N2C[C@@H](C)[C@](O)(C3CC3)C2)CC1", "Percent Effect": -6.27},
      {"compound": "CCn1c(C)nnc1CN(C)C1CCN(Cc2ccon2)C1", "note": "(centres undefined)", "Percent Effect": 7.959},
      {"compound": "COC(=O)CCN1CCCC1c1ccccc1Cl", "note": "(centres undefined)", "Percent Effect": -1.683},
      {"compound": "c1ccc(-c2noc(CNC3CCCN(c4cccnn4)C3)n2)nc1", "note": "(centres undefined)", "Percent Effect": 15.74},
      {"compound": "COCC(=O)N1CCc2ccccc2C12CCNCC2.Cl", "Percent Effect": 112.7},
      {"compound": "c1ccc(-c2nc3c(c(NCc4nnc5n4CCC5)n2)CCNC3)cc1", "Percent Effect": 90.53},
      {"compound": "Cc1nc(C(=O)N2CCN(S(C)(=O)=O)[C@@H]3CS(=O)(=O)C[C@@H]32)cs1", "Percent Effect": -1.846},
      {"compound": "Cc1nnc([C@@H]2CC[C@@H]3[C@@H](CCN3S(C)(=O)=O)O2)o1", "Percent Effect": 4.456},
      {"compound": "Cc1cnc(C(=O)NCC(c2ccc(C)o2)N2CCOCC2)cn1", "note": "(centres undefined)", "Percent Effect": -11.84},
      {"compound": "CN1CCCN(Cc2nc(Cc3ccccc3)n[nH]2)CC1", "Percent Effect": 19.97}
    ]}
  ]
}
